The text below walks through data of PubChem BioAssay AID2315 (National Center for Advancing Translational Sciences (NCATS), 2010).

Screen size: about 290,000 compounds; about 27,000 (9.3%) were called active. No stated cut-off is given here; in the data, active means inhibition mostly above about 28% (no sharp cut-off); inactive means mostly below about 43%. What follows is part of a selection rich in actives, with near analogues and random picks from the rest.

This assay can be described thus: A qHTS for Small Molecule Inhibitors of Shiga Toxin. Further: 0% is about no effect. Conditions: Vero cells, Shiga toxin protein synthesis inhibition reporter; at 38.7 µM, stronger effect = higher value. For orientation: In qHTS, concentration-response curves come from the screen itself.
What is called inhibition is the change of the read-out against control, counted positive when it falls. Turning to `Cc1nc(N2CCN(c3ccccn3)CC2)c2c(C)c(C(=O)Nc3ccc(F)cc3)sc2n1`, the inhibition is -7.13% (inactive). As for `Fc1ccc(COc2cccc(-c3n[nH]c(=S)o3)c2)cc1`, the figure is 2.21% (inactive); as for `COc1cc(C(=O)NN(CCC#N)C2=NS(=O)(=O)c3ccccc32)cc(OC)c1OC`, -7% (inactive). Next, `COc1ccc(NS(=O)(=O)c2cc(C(=O)Nc3ccccc3C(=O)O)ccc2C)cc1`: -9.69% (inactive); `Cc1cccnc1NC(=O)Cn1c(=O)oc2ccccc21`: 30.2% (inactive).

On to `CC(C)Cc1cc(C(=O)NCCc2ccccc2)no1`, for which the inhibition is 87.5% (active). As for `CCn1cc(C(=O)NCCC(=O)NCCO)c(=O)c2cc3c(cc21)OCO3`, the figure is -8.77% (inactive). Next, `Cc1c2cnn(CC(=O)NCc3ccccn3)c(=O)c2c(C)n1Cc1ccc(Cl)cc1`: -4.19% (inactive). Next, `COc1ccc2nc(SCc3ccccc3)nc(C)c2c1`: 70.1% (active); `Cc1ccc(C(=O)c2c(NC(=O)c3ccncc3)sc3c2CCCC3)cc1`: -0.844% (inactive).

With `COc1cc(OC)c(C(=O)NC2CC(C)(C)NC(C)(C)C2)cc1OC`, the inhibition is -5.21% (inactive). As for `O=C(Nc1cccc2ccccc12)N1CCN(Cc2ccc3c(c2)OCO3)CC1`, the inhibition was -3.81% (inactive). Consider `c1ccc2sc(SNC3CCCCC3)nc2c1`, for which the inhibition was 25.3% (inactive). As for `O=C(/C=C/c1cccc([N+](=O)[O-])c1)N1CCN(Cc2ccccc2)CC1`, the figure is 12.7% (inactive); as for `COc1cc(/C=C(/NC(=O)c2ccccc2)C(=O)Nc2cccc(O)c2)c([N+](=O)[O-])cc1OC`, -3.28% (inactive); as for `CCOc1cc(C2/C(=C(/O)c3ccc(S(=O)(=O)N4CCCCC4)cc3)C(=O)C(=O)N2CCOC)ccc1O` (stereo not given), -10.6% (inactive). In the case of `CCc1ccc(OCC(=O)OC(C)C(=O)NC2CC2)cc1` (stereo not given), the inhibition was -3.01% (inactive). As for `CCOC12CC(C)(C)CC(C)(CC3=C1C(=O)CC(C)(C)C3)C2` (stereo not given), the figure is -2.06% (inactive); as for `COc1ccc(C2=NN(C(=O)c3cccnc3)C(c3ccccc3)C2)cc1` (stereo not given), -14.3% (inactive). As for `CCN(c1ccccc1)S(=O)(=O)c1ccc(NC(=O)C(C)(C)C)cc1`, the figure is 3.09% (inactive). As for `CSc1ccc(/C=C/C(=O)NC23CC4CC(CC(C4)C2)C3)cc1`, the figure is 103% (active). In the case of `CCN(CC)c1ccc(C(=O)Nn2c(C)nc3ccccc3c2=O)cc1`, the inhibition is 1.76% (inactive). As for `CCOC(=O)C1=C(c2ccccc2)NC(=O)NC1c1cc(OC)c(OC)cc1OC` (stereo not given), the figure is -5.08% (inactive); as for `Cc1c(C(=O)Nc2cccc(-c3nnc4n3CCCCC4)c2)oc2ccccc12`, 35% (inactive). Next, `CCN(CC)CCN(C(=O)c1ccc(S(=O)(=O)N2CCOCC2)cc1)c1nc2cc3c(cc2s1)OCCO3`: 44.5% (active). As for `CCN(CC(=O)NCc1ccco1)S(=O)(=O)c1ccc(F)cc1`, the inhibition is -12.2% (inactive). Next, `Cc1cc(C(=O)NC2CC(C)(C)Cc3c2cnn3-c2ccccc2)n[nH]1` (stereo not given): -14.3% (inactive). As for `Cc1ccc(N/C=C/C(=O)c2ccccc2)cc1C`, the figure is 17.5% (inactive); as for `COc1ccc(-c2nc(CS(=O)CC(=O)NCc3ccccc3)c(C)o2)cc1OC` (stereo not given), -3.29% (inactive).

In the case of `CS(=O)(=O)Nc1ccc(C2=NN(S(C)(=O)=O)C(c3cccs3)C2)cc1` (stereo not given), the inhibition was 63.1% (active). Next, `CCOC(=O)NNC(=O)c1ccc(Cl)cc1`: 11.6% (inactive). As for `C[C@H](NC(=O)NCCc1ccccc1)C(=O)O`, the figure is 8.98% (inactive); as for `CC(C)c1ccc(NC(=O)[C@@H](NC(=O)N2CC(=O)Nc3ccccc32)C(C)C)cc1`, -1.19% (inactive). Next, `Cc1ccc(NC(=O)CSc2nnc(CNC(=O)c3ccccc3F)o2)cc1Cl`: -10.8% (inactive); `Cc1ccc(-n2ncc3c2CC(C)(C)CC3NC(=O)Cc2c(C)noc2C)cc1` (stereo not given): -6.91% (inactive). As for `CCOC(=O)c1c(NC(=S)NC(=O)/C=C/c2cccs2)sc(C)c1C`, the inhibition is -10.9% (inactive).

For the molecule `O=C(NCCO)C(=O)NCC(c1ccc2c(c1)OCO2)N1CCN(c2ccc(F)cc2)CC1` (stereo not given), the inhibition was 17.7% (inactive). `Cc1cccc(NC(=S)NC(=O)c2ccc(Br)o2)c1`: the inhibition is 105% (active). As for `CCOc1ccc(C(=O)Nc2cc(OC)ccc2OC)cc1`, the figure is 25.5% (inactive). Next, `COc1ccc(NC(=O)CC2C(=O)NC3CCCCC3N2C(=O)c2ccc(F)cc2)cc1` (stereo not given): -4.42% (inactive); `C[N+](C)(C)CCNC(=O)c1cc[n+](Cc2ccccc2)c(/C=N/O)c1`: -12.2% (inactive); `O=C(Cn1c(=O)sc2ccccc21)Nc1nc2c(s1)CCCC2`: 22.4% (inactive).

For `O=C(CSc1nc2ccccc2o1)N/N=C/c1ccccc1C(=O)O`, the inhibition was 41.2% (inactive). Next, `O=C(CC1NCCc2ccccc21)Nc1cccc(Cl)c1` (stereo not given): 51.4% (active); `COCCCN1C(=O)c2ccc(C(=O)OCC(=O)NCc3ccccc3OC)cc2C1=O`: 9.09% (inactive); `CC(C)c1c(C(=O)N/N=C/c2ccccc2C(=O)O)nnn1-c1nonc1N`: 0.546% (inactive). Next, `Cc1cccc(-c2c(NC(=O)c3ccco3)oc3ccc(Cl)cc3c2=O)c1`: 20.5% (inactive). For the molecule `CCCCNC(=O)CSc1nnc(-c2ccco2)n1C`, the inhibition was -13.5% (inactive). Next, `N#C/C(=C1/CCCN1)c1ccccn1`: -5.25% (inactive); `COc1ccc(/C=N/S(=O)(=O)c2ccccc2)cc1OC`: -10.1% (inactive). As for `OCCNCCCCOc1ccccc1F`, the figure is -2.38% (inactive); as for `C=CCNC(=O)c1ccc(C)c(Br)c1`, 19.7% (active). Consider `CCOC(=O)C1CCN(C(=O)CN2C(=O)c3cccnc3Oc3ccc(C)cc32)CC1`, for which the inhibition was -9.03% (inactive). As to `O=C(/C=C/c1ccc2c(c1)OCO2)NCc1cn2cc(Cl)ccc2n1`, the inhibition is 21.3% (inactive). For `Cc1ccc(CSc2nsc(C)c2C#N)cc1`, the inhibition is 31.1% (active). Next, `Cc1cc(C)nc(N/N=C/c2ccncc2)n1`: -5.35% (inactive); `COc1ccc(-c2csc3nc(-c4ccccc4F)oc(=O)c23)cc1OC`: 1.32% (inactive); `O=C(c1noc2c1CCCC2)N1CCc2ccccc2C1`: 67.4% (active). Consider `CN1CCN(CC(=O)Nc2sc3c(c2C#N)CCC(C(C)(C)C)C3)CC1` (stereo not given), for which the inhibition was -10.4% (inactive).

Take `O=C(NCc1ccccc1)c1onc(CSc2nc3ccccc3[nH]2)c1C(=O)NCc1ccccc1`: the inhibition is -3.72% (inactive).
